PubChem BioAssay (NCATS)
Unmarked numbers belong to inactive results. Inconclusive results are not listed. Active and inactive are the calls of the source. Unless noted, calls come from the whole dose curve; as a rule, active = well fitted curve in either direction with a large enough effect (not every such curve was filed as active); inconclusive = small, poorly fitted or top-dose-only effect, or another doubt; inactive = flat fitted curve, though single readings scatter.

Columns and labels:
[1] = AP1 Signaling Pathway (AID 357); conditions: ME-180 AP-1-bla reporter, EGF-induced, beta-lactamase ratio, 5 h; at 17.2 µM (top of the series) unless noted;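 note: ME-180 reporter cells stimulated with EGF at its EC50 level; % is set by controls: 0 for no effect and ±100 for the full control effect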
Procedure, shortened: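 Modulation of EGF-driven AP-1 transcription was assessed with a beta-lactamase reporter in ME-180 cells. Compound and EC50 EGF were co-incubated 5 hours at 37 °C before 2.5-hour CCF4 loading at room temperature and dual-emission reading.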

[2] = NFAT Signaling Pathway (AID 444); conditions: Jurkat NFAT-bla M1, carbachol, beta-lactamase ratio, 5 h; at 17.2 µM (top of the series) unless noted;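 note: carbachol stimulus at about its EC50 of 1 µM final; % is set by controls: 0 for no effect and ±100 for the full control effect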
Procedure, shortened: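 Jurkat cells with NFAT-driven β-lactamase reporter and co-expressed M1 receptor, stimulated with carbachol (final 1 uM, ~EC50), compound titration, 5 h at 37 °C. CCF4 loaded 1 h at RT; 460/530 nm ratio gave %activity and AC50.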

[3] = Stat Signaling Pathway (AID 446); conditions: ME-180 SIE beta-lactamase reporter, IL-6 stimulated, 5 h; at 17.2 µM (top of the series) unless noted;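 note: ME-180 cervical cancer cells given 40 pM IL-6 alongside compound; SIE-controlled beta-lactamase reporter measured as 460/530 nm FRET emission ratio; % is set by controls: 0 for no effect and ±100 for the full control effect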
Procedure, shortened: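 Screening format detects activators and inhibitors alike: ME-180 SIE-bla cells stimulated at 40 pM IL-6 for 5 hrs with compound, then dual-emission beta-lactamase read at 405 nm excitation.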

[4] = target: Glucocorticoid receptor (Homo sapiens) (UniProt P04150); experiment: GR-GFP Redistribution (AID 450;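 active = compounds whose dose series gives a full or clear partial fitted curve of increased nuclear translocation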; note: potency is the fitted concentration of half-maximal effect)
Glucocorticoid receptor (Homo sapiens), sequence (P04150 whole entry, looked up): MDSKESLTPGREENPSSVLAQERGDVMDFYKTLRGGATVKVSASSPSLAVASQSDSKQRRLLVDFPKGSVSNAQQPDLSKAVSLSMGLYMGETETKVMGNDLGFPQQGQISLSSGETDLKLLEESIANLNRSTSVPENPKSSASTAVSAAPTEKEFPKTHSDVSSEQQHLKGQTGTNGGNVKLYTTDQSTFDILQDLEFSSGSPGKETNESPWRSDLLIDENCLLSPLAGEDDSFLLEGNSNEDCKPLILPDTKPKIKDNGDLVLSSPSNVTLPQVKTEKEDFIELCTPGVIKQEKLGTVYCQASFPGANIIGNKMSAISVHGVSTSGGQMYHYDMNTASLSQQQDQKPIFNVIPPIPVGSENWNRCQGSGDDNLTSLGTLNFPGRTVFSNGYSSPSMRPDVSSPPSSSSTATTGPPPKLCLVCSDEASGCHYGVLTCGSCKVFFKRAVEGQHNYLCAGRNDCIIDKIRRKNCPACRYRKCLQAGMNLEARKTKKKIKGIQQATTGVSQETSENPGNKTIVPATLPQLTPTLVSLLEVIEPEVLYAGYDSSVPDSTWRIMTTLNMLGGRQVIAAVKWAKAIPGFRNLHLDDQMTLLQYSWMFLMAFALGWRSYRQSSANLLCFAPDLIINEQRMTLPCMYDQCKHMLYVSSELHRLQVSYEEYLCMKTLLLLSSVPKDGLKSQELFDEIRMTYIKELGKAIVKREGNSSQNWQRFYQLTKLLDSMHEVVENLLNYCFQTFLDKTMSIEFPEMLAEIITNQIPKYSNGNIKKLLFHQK

Row | SMILES | activity change, negative = inhibition [1] | activity change, negative = inhibition [2] | activity, negative = inhibition [3] | Potency [4]
1 | CCCCOC(=O)CCc1nc2ccccc2[nH]1 | 5.71% | -0.459% | 6.02% | > 20.6 µM
2 | CC1CC(C(F)(F)F)n2ncnc2N1 (stereo not given) | 5.99% | -3.22% | 12.9% | > 20.6 µM
3 | Brc1ccc(-c2cnnc(N3CCCC3)n2)cc1 | -13.4% | 0.485% | 6.79% | > 20.6 µM
4 | COc1cc(C)nc(N(C)S(=O)(=O)c2ccccc2Cl)n1 | -3.56% | -19.3% | 1.54% | > 20.6 µM
5 | COC(=O)CSc1nc2c(c(=O)n(C)c(=O)n2C)n1CCC(C)C | 10.4% | -5.51% | 6.93% | > 20.6 µM
6 | Oc1ccc2ccccc2c1/C=N/n1cnnc1 | -5.14% | 6.11% | -0.766% | > 20.6 µM
7 | COc1ccc(/C(O)=C2/C(=O)C(=O)N(CCN3CCOCC3)C2c2ccccn2)cc1OC (stereo not given) | 3.25% | -11% | -5.39% | > 20.6 µM
8 | O=C(O)C1CCCCN1S(=O)(=O)c1cccc2nsnc12 (stereo not given) | 0.243% | 1.79% | 5.88% | > 20.6 µM
9 | Cc1c(C(Nc2ccccn2)c2ccccc2)c(=O)n(-c2ccccc2)n1C (stereo not given) | -3.17% | 2.74% | 8.77% | > 20.6 µM
10 | CCN(CC)c1nc(C)c2c(c1C#N)CC(C)(C)OC2 | -7.83% | -24.4% | 7.18% | > 20.6 µM
11 | OCCCc1nc2ccccc2n1CCc1ccccc1 | 6.55% | -7.48% | -0.378% | > 20.6 µM
12 | CCSc1nnc(NC(=O)NCC(F)(F)F)s1 | 7.55% | 2.76% | 16.4% | > 20.6 µM
13 | CC(C)c1nc(N2CCOCC2)c(C#N)c2c1COC(C)(C)C2 | -19.1% | -4.43% | 11.9% | > 20.6 µM
14 | Cc1nnc2n(Cc3ccccc3)c(=O)c3c4c(sc3n12)COC(C(C)C)C4 (stereo not given) | 10.6% | -9.5% | 5.19% | > 20.6 µM
15 | COc1ccccc1C1C(C#N)=C(N)Oc2cc(C)n(Cc3ccccn3)c(=O)c21 (stereo not given) | -12.5% | -9.78% | -1.34% | > 20.6 µM
16 | Nc1nnnn1CC(=O)OCc1cccc(Br)c1 | -12.9% | 14.6% | 12.3% | > 20.6 µM
17 | Cc1ccc(C#N)c(SCc2cc3c(cc2Cl)OCO3)n1 | 12.7% | -1.4% | 4.71% | > 20.6 µM
18 | COc1cccc(C2=CC(c3ccccc3)n3ncnc3N2)c1 (stereo not given) | -21.4% | -15.1% | -5.76% | > 20.6 µM
19 | COc1ccc(C2(CN(C(C)=O)C(C)=O)CCCC2)cc1OC | 4.19% | 4.27% | 1.89% | > 20.6 µM
20 | Cc1nc2c(c(=O)n1CC1CCCO1)c1nc3ccccc3nc1n2CCC(C)C (stereo not given) | 6.32% | -6.4% | -12.2% | > 20.6 µM
21 | CC1CN(C2CCN(C(=O)COc3ccccc3)CC2)CC(C)O1 (stereo not given) | -6.79% | -12.5% | -1.27% | > 20.6 µM
22 | COC(=O)CCc1c(C)[nH]c(=S)[nH]c1=O | 7.36% | 14.4% | 1.45% | > 20.6 µM
23 | CCC(NC(=O)Nc1nnc(C(F)(F)F)s1)(C(F)(F)F)C(F)(F)F | 18.4% | -115% (active) | -38.4% | > 20.6 µM
24 | COc1ccc2c(c1OC)C(=O)N1c3ccccc3SC21 (stereo not given) | 2.44% | 6% | -2.16% | > 20.6 µM
25 | Cn1c(=O)c2c(nc(Br)n2CCSc2nc3ccccc3o2)n(C)c1=O | 5.24% | 1.98% | 10.5% | > 20.6 µM
